{"source": "PubChem BioAssay (NCATS)", "note": "Records with an inconclusive call do not appear. A call without a number means that no potency is given here. Active and inactive are the calls of the source. Calls follow the shape of the dose curve; as a rule, active = well fitted activation curve with a large enough effect; inconclusive = small, poorly fitted or top-dose-only effect; inactive = no such curve, though single readings can be large or run the other way. Potency is read from the fitted curve at half-maximal effect.", "data": [{"test": "qHTS for activators of Nrf2/ARE signaling pathway screened against the NCATS CANVASS Library (AID 1347391); also: nearly all actives have a fitted effect of over 60% in size", "details": "ARE-bla HepG2, beta-lactamase reporter, 16 h; series mostly up to 46.1 µM", "source_text": "Natural products and their derivatives continue to be wellsprings of nascent therapeutic potential. However, many laboratories have limited resources for biological evaluation, leaving their previously isolated or synthesized compounds largely or completely untested. To address this issue, the Canvass library of natural products was assembled (https://tripod.nih.gov/canvass), in collaboration with academic and industry researchers, for quantitative high-throughput screening (qHTS) across a diverse set of cell-based and biochemical assays. The pure (>85% purity by liquid chromatography/mass spectrometry [LC/MS]) Canvass library of 346 natural products were submitted by 45 academic laboratories and companies around the world. We collected pure natural products to circumvent deconvolution and structure elucidation due to time and resource limitations. The library was formatted into 1536-well plates and evaluated in 50 qHTS (in an 11-pnt concentration series) bioassays with broad scope of disease-relevant mechanisms. The resulting data set from 50 different assays was then systematically analyzed to identify overall trends and specific natural products with interesting biological activities. Reported herein are the results of each individual qHTS and their corresponding assay protocol. This assay measures the activation of the Nrf2/ARE signaling pathway in cells using a beta-lactamase reporter gene. The ARE-bla HepG2 assay (Invitrogen) can detect the up-regulation of the antioxidant response element (ARE) signaling pathway and may be useful for the identification of chemicals that induce oxidative stress. National Center for Advancing Translational Sciences (NCATS), Rockville, MD National Institute of Health (NIH), Bethesda, Maryland\nNrf2/ARE-screen assay protocol: 1. In a white-solid bottom 1536-well plate, 5 uL of ARE-bla HepG2 cell suspension was dispensed using a Multidrop Combi (Thermo Fisher Scientific) at a final concentration of 2000 cells / well. 2. The assay plates were incubated for 5 hours at 37C, 5% CO2. 3. 23 nL of compounds (in DMSO; columns 5-48), vehicle control DMSO, and positive control were pin transferred into the assay plates using the Kalypsis pin tool (Wako USA) equipped with a 1536-well pin heads. This yields a final CANVASS compound concentration of 0.4 nM - 95 uM. 4. The assay plates were incubated for 16 hours at 37C, 5% CO2. 5. After compound treatment, 1 uL per well of CCF4 dye detection reagent was added using the BioRAPTR dispenser. 6. The assay plates were incubated for 2 hours at room temperature. 7. Fluorescence readout was obtained using the Envision plate reader (PerkinElmer) using a 405 nm excitation and 460 nm and 530 nm emission filters. 8. To evaluate cell viability, 4 uL of CellTiter-Glo was added to each wells using the BioRAPTR dispenser followed by a 30 min room temperature incubation. 9. Luminescence was measured using the ViewLux plate reader with clear emission filter and 2x binning, 1 sec exposure settings.", "values": [{"smiles": "C=CC(CCCCC)C1C(=O)NC(=O)C1C(=O)C1C(/C=C/C)C=CC2CC(C(=O)O)CC(C)C21", "note": "(stereo not given)", "Potency": "3.31 µM (active)"}, {"smiles": "O=C1CCC(=O)N(O)CCCCCNC(=O)CCC(=O)N(O)CCCCCNC(=O)CCC(=O)N(O)CCCCCN1", "Potency": "inactive"}, {"smiles": "CC(C)C[C@@H]1c2c(O)c(C=O)c(O)c(C=O)c2O[C@]2(C)C=C[C@@H](C(C)C)C[C@H]12", "Potency": "inactive"}, {"smiles": "O=C1CC2OCC=C3CN4C5CC3C2[C@@H]2N1c1ccccc1[C@]52C[C@@H]4C1=C[C@H]2C3CC4N(CC[C@@]45c4ccccc4N(C1=O)[C@@H]25)C/C3=C/CO", "note": "(stereo not given in full)", "Potency": "1.66 µM (active)"}, {"smiles": "O[C@H]1c2ccccc2-c2c3c(cc4c2[C@@H]1NCC4)OCO3", "Potency": "18.6 µM (active)"}, {"smiles": "C=C1CC[C@@H](O[C@H]2C[C@@](O)([C@H](C)NC(=O)c3[nH]c(C)c(Cl)c3Cl)[C@H](O)[C@@H](C)O2)[C@@H]2C=C[C@H](C)C(/C(O)=C3/C(=O)[C@H](C(C)C)N([C@@H]4O[C@H](C)[C@H](OC(N)=O)[C@H](OC(C)=O)[C@@H]4OC)C3=O)[C@@H]12", "note": "(stereo not given in full)", "Potency": "inactive"}, {"smiles": "CCC(=O)N[C@@H](C[C@H](C)C(Cl)(Cl)Cl)C(=O)N1C(=O)C=C(OC)[C@@H]1C[C@H](C)CCl", "Potency": "inactive"}, {"smiles": "COc1c(O)cc2c(c1O)C(=O)c1c(coc1C)C2=O", "Potency": "7.41 µM (active)"}, {"smiles": "C/C=C(/C)c1c(Cl)c(O)c(C)c2c1Oc1c(Cl)c(O)c(Cl)c(C)c1C(=O)O2", "Potency": "inactive"}, {"smiles": "C[n+]1cc2cc(C(N)=O)[nH]c3c(=N)c(Cl)c(N)c1c23", "Potency": "inactive"}, {"smiles": "C[C@H]1CCC2(OC1)O[C@H]1C[C@H]3[C@@H]4CC(=O)[C@]5(O)C[C@H](O)CC[C@@]5(C)[C@H]4CC[C@@]3(C)[C@H]1[C@H]2C", "note": "(stereo not given in full)", "Potency": "2.09 µM (active)"}, {"smiles": "COc1cc(O)c(C(=O)[C@@H]2[C@H](CC=C(C)C)C(C)=CC[C@H]2c2ccccc2)c(O)c1", "Potency": "inactive"}, {"smiles": "C=C1C[C@H]2O[C@@H]3[C@@H]4[C@H](CC[C@@](C)(O)[C@@H]42)[C@H](C)COC3(C)[C@@H](OC(=O)CCCCCCC)CC1=O", "note": "(stereo not given in full)", "Potency": "inactive"}, {"smiles": "CN1CC[C@@]2([C@@]34CCN(C)[C@@H]3Nc3ccccc34)c3ccccc3N[C@@H]12", "Potency": "inactive"}, {"smiles": "CC(C)=CCCC(C)(O)[C@H]1CC=C(C)C(O)C1", "note": "(stereo not given in full)", "Potency": "inactive"}, {"smiles": "C=C1CCC2C(C)(C(=O)O)CCC(CC/C(C)=C/C(=O)NC(CCC(N)=O)C(=O)O)[C@@]2(C)C1", "note": "(stereo not given in full)", "Potency": "inactive"}, {"smiles": "CC[C@H]1[C@H](C)[C@H](c2cc(OC)c(OC)cc2OC)[C@@H](C)[C@H](c2cc(OC)c(OC)cc2OC)[C@@]12C=C(OC)C(=O)C=C2OC", "Potency": "14.8 µM (active)"}, {"smiles": "CO[C@@H]1[C@H](O)[C@@H](C)O[C@@H](OC[C@@H]2C(C)OC(=O)/C=C/[C@H](C)C(O[C@@H]3O[C@H](C)CC4(OC(=O)O[C@@H]4C)C3O)[C@@H](C)CC(C)C(=O)/C=C/[C@H]3OC23)[C@@H]1OC", "note": "(stereo not given in full)", "Potency": "3.71 µM (active)"}, {"smiles": "O=C1OC(CCO)c2cccc(O)c21", "note": "(stereo not given)", "Potency": "inactive"}, {"smiles": "C/C(=C\\[C@@H](C)CC/C=C/CC/C=C/C(=O)O)[C@@H](O)[C@H](C)C(=O)CCCC1CC(=O)NC(=O)C1", "Potency": "inactive"}, {"smiles": "COC(=O)[C@]1([C@H]2CCC(=O)O2)CC(=O)c2c(O)cc(C)cc2O1", "Potency": "inactive"}, {"smiles": "C/C(=C\\[C@H](C)C(=O)C[C@H](O)CC1CC(=O)NC(=O)C1)[C@@H]1OC(=O)CCCC/C=C/[C@@H](O)C[C@@H]1C", "Potency": "7.41 µM (active)"}, {"smiles": "CCC(=O)CCCCC[C@@H]1NC(=O)[C@H]2CCCCN2C(=O)[C@H](C(C)C)NC(=O)[C@H](Cc2cn(OC)c3ccccc23)NC1=O", "Potency": "inactive"}, {"smiles": "C/C=C/C1C=CC2CC(C)CC(C)C2C1C(=O)CC(=O)NC(CO)C/C=C/CCCCC", "note": "(stereo not given)", "Potency": "16.6 µM (active)"}, {"smiles": "COc1cc(C2OCC3C(c4ccc(O)c(OC)c4)OCC23)ccc1O", "note": "(stereo not given)", "Potency": "0.305 µM (active)"}, {"smiles": "CC1=C(C)C(=O)OC(C(C)C2(O)CCC3C4C5OC5C5(O)CC=CC(=O)C5(C)C4CCC32C)C1", "note": "(stereo not given)", "Potency": "18.6 µM (active)"}, {"smiles": "CO/C=C/C(=O)c1cc2cnc3c(N)cc(=NC(=O)C(C)C)c([nH]1)c23", "Potency": "inactive"}, {"smiles": "C/C(=C\\[C@@H](C)CC/C=C/CC/C=C/C(=O)O)[C@H](O)[C@H](C)C(=O)CCCC1CC(=O)NC(=O)C1", "Potency": "inactive"}, {"smiles": "CC(=O)Oc1cc2c(c(OC(C)=O)c1C1CCc3cc(Cl)c(Cl)n31)C(=O)n1c-2cc(Cl)c1Cl", "note": "(stereo not given)", "Potency": "inactive"}, {"smiles": "COc1ccc([C@@H]2c3cc4c(cc3C[C@H](C)C2C)OCO4)cc1OC", "note": "(stereo not given in full)", "Potency": "inactive"}, {"smiles": "O=Cc1ccc2n1C[C@]1(C[C@H](O)[C@@H](CO)O1)OC2", "Potency": "inactive"}, {"smiles": "CN1CC[C@]23c4ccccc4N[C@H]1[C@]21CCN(C)[C@H]3Nc2ccccc21", "Potency": "inactive"}, {"smiles": "C/C=C(/CO)C(=O)O[C@@H]1[C@H](O)[C@@H](C(=O)OC)O[C@@H]2C[C@H]3OC(n4cnc5c(N)ncnc54)[C@H](OC)[C@H]3O[C@@]12O", "note": "(stereo not given in full)", "Potency": "18.6 µM (active)"}, {"smiles": "COC12OC1(C13OC1(OC)C(=O)c1cc4cc(C)oc(=O)c4c(O)c1C3O)C(O)c1c(cc3cc(C)oc(=O)c3c1O)C2=O", "note": "(stereo not given)", "Potency": "inactive"}, {"smiles": "COc1cc2ccc(=O)oc2c(O)c1O[C@@H]1O[C@H](CO)[C@@H](O)[C@H](O)[C@H]1O", "Potency": "inactive"}, {"smiles": "C/C=C1/C2=CCCN3C(=O)O[C@H]([C@H]1O)[C@H]23", "Potency": "inactive"}, {"smiles": "C=C1CC[C@@H](Br)C(C)(C)[C@]12CC=C(C)C(=O)C2", "Potency": "16.6 µM (active)"}, {"smiles": "C/C(=C\\[C@H](C)C(=O)CCCC1CC(=O)NC(=O)C1)[C@@H]1OC(=O)/C=C/CC/C=C/[C@H](O)[C@@H](O)[C@@H]1C", "Potency": "inactive"}, {"smiles": "CC(C)=CCC[C@]1(C)[C@H]2CC(=O)[C@@]3(CO3)[C@@H]1C2", "Potency": "inactive"}, {"smiles": "COC1C(C)OC(OCC23C[C@@H]4[C@H](C)CC[C@H]4C4(C=O)CC2C=C(C(C)C)C34C(=O)O)[C@@H](O)[C@H]1O", "note": "(stereo not given in full)", "Potency": "inactive"}]}]}
